Sampled rows, rich in hits. Any-hit rate of the full collection: about 10%.
SARS PLP yeast = blocks SARS-CoV papain-like protease in a yeast assay; AID 485353; S. cerevisiae expressing SARS-CoV PLpro, growth rescue; Potency, µM (titrated, usually from 32.9 µM), without a hit: at the highest dose activity, positive = growth rescue, actives largely listed as activators; 0.19% of 330,000 active; calls by dose curve; note: potency is the fitted concentration of half-maximal effect; 0% is about no effect; nearly all actives have a fitted effect of over 55% in size
Pf growth 48h = inhibits P. falciparum growth in the first generation, 48 h; P. falciparum luciferase growth in erythrocytes, 48 h; Potency, µM (highest dose often 28.7 µM), for the others: top-dose activity change, negative = inhibition, actives largely listed as inhibitors; 5.9% of 310,000 active; note: potency is the fitted concentration of half-maximal effect; % is set by controls: 0 for no effect and ±100 for the full control effect
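In quantitative HTS format, infected erythrocytes bearing luciferase-reporter parasites were treated for a single generation at 37 C. Luminescence after adding detection reagent served as the growth measure.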
NS1 function inh = blocks influenza NS1 protein function; Potency, µM (doses to about 46.1 µM), for the others: at the top dose activity, positive = more growth; 0.4% of 270,000 active; AID 2326; calls by dose curve; note: potency is the fitted concentration of half-maximal effect; actives are rising curves; nearly all actives have a fitted effect of over 50% in size
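OD600 was taken as the measure of yeast growth restored by compound in an NS1-expressing S. cerevisiae strain. Cells had been washed out of glucose medium and diluted 1:100 into galactose -URA medium, pH 6.0.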
Pf growth 96h = P. falciparum growth inhibition at 96 hours | P. falciparum luciferase reporter growth, 96 h | Potency, µM (series often up to 28.7 µM), for the others: at the highest dose activity change, negative = inhibition, most hits filed as inhibitors | 6.9% of 320,000 active | AID 504834; note: potency is the fitted concentration of half-maximal effect; % is set by controls: 0 for no effect and ±100 for the full control effect
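Infected RBCs, 2% Hct / 0.05% parasitemia final; luciferase-reporter P. falciparum; cpd 96 h, 37 C, 5% CO2; luciferase detection reagent; luminescence.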
CLK4 cf ADPGlo = CLK4 (human) kinase inhibition, ADP-Glo confirmation | shares compounds with Pf growth 48h | 80% of 65 active | Potency, µM (top dose mostly 80 µM), without a hit: at the top dose activity, negative = inhibition, usual class: inhibitors | recombinant Clk4, RS peptide, ADP-Glo luminescence
Target sequence (Q9HAZ1 whole entry, looked up): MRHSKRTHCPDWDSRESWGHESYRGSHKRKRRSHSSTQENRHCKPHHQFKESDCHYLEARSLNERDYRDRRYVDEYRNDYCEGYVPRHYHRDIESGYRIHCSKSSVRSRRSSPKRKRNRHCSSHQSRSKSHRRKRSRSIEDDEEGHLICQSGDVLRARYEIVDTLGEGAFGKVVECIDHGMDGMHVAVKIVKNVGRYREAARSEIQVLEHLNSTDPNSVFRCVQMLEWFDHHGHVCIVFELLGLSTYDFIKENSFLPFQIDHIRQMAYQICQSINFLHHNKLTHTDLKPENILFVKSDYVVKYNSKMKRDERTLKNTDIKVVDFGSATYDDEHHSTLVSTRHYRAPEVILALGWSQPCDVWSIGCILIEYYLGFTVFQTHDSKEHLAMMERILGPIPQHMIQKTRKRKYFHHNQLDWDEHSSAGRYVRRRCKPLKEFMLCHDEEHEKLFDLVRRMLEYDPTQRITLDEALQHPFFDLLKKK
CLK4 cf ADP-FP = CLK4 (human) inhibition, Transcreener FP confirmation; shares compounds with Pf growth 48h; recombinant Clk4, ADP Transcreener FP, RS peptide; Potency, µM (titrated, usually from 80 µM), for the others: top-dose activity, negative = inhibition, hits mostly inhibitors; 70% of 65 active
* hit, by the source's call; ! = not active in a repeat; [ ] = remark or other dose. Unless noted, calls come from the whole dose curve; as a rule, active = well fitted curve in the direction sought with a large enough effect; inconclusive = small, poorly fitted or top-dose-only effect, or another doubt; inactive = no such curve, though single readings can be large; an effect the other way counts as inactive or inconclusive.

For c1coc(-c2ccc3ncnc(NCc4cccs4)c3c2)c1 the results were SARS PLP yeast 2%, Pf growth 48h inconclusive, Pf growth 96h inconclusive, CLK4 cf ADPGlo 28µM* and CLK4 cf ADP-FP 28µM*.
Screening Cc1cccc(CNc2ncnc3ccc(-c4ccc5c(c4)OCCO5)cc23)c1 returned SARS PLP yeast 1%, Pf growth 48h 4.7µM*, Pf growth 96h 3.3µM*, CLK4 cf ADPGlo 0.56µM* and CLK4 cf ADP-FP 0.71µM*.
For Cc1csc(CNc2ncnc3ccc(-c4ccccc4Cl)cc23)c1 the results were SARS PLP yeast 4%, Pf growth 48h 9.3µM*, Pf growth 96h 2.6µM*, CLK4 cf ADPGlo 8.9µM* and CLK4 cf ADP-FP inconclusive.
Cc1cccc(CNc2ncnc3ccc(-c4cccc(C)c4)cc23)c1 was read as SARS PLP yeast -6%, Pf growth 48h 13µM*, Pf growth 96h 3.7µM*, CLK4 cf ADPGlo 14µM* and CLK4 cf ADP-FP inconclusive.
Screening O=C(CCN1C(=O)c2ccccc2C1=O)Nc1ccc(-c2cn3ccsc3n2)cc1 returned SARS PLP yeast -12%, Pf growth 48h 6%, NS1 function inh -19% and Pf growth 96h inconclusive.
For c1cncc(CNc2ncnc3ccc(-c4ccc5c(c4)OCO5)cc23)c1 the results were SARS PLP yeast 7%, Pf growth 48h inconclusive, Pf growth 96h 8%, CLK4 cf ADPGlo 0.13µM* and CLK4 cf ADP-FP 0.089µM*.
Screening Clc1ccccc1-c1ccc2ncnc(NCc3cccs3)c2c1 returned SARS PLP yeast 11%, Pf growth 48h 5.9µM*, Pf growth 96h 3.7µM*, CLK4 cf ADPGlo 6.3µM* and CLK4 cf ADP-FP inconclusive.
For Cc1csc(CNc2ncnc3ccc(-c4ccoc4)cc23)c1 the results were SARS PLP yeast 6%, Pf growth 48h 13µM*!, Pf growth 96h inconclusive, CLK4 cf ADPGlo 0.56µM* and CLK4 cf ADP-FP 0.56µM*.
Screening CCOC(=O)c1ccc(Cl)c(NC(=O)c2ccc(-c3ccccc3)cc2)c1 returned SARS PLP yeast 6%, Pf growth 48h 32%, NS1 function inh 4% and Pf growth 96h 0%.
`O=C(CCNC(=O)Cn1ccc2ccccc2c1=O)NCCN1CCN(c2cccc(Cl)c2)CC1` gave SARS PLP yeast 2%, Pf growth 48h -10%, NS1 function inh -13% and Pf growth 96h 0%.
`Cn1ccc2cc(-c3ccc4ncnc(NCc5ccc6c(c5)OCO6)c4c3)ccc21` gave SARS PLP yeast 2%, Pf growth 48h 13µM*, Pf growth 96h inconclusive, CLK4 cf ADPGlo inconclusive and CLK4 cf ADP-FP -17%.
`c1nc(NCc2ccc3c(c2)OCO3)c2cc(-c3ccc4c(c3)OCCO4)ccc2n1` gave SARS PLP yeast 2%, Pf growth 48h 13µM*, Pf growth 96h inconclusive, CLK4 cf ADPGlo 1.8µM* and CLK4 cf ADP-FP 2.2µM*.
Screening CCOC(=O)C1=C(C)N=c2s/c(=C\c3ccc(OCC(=O)O)c(OC)c3)c(=O)n2C1c1ccc(OC)cc1 (stereo not drawn) returned SARS PLP yeast 0%, Pf growth 48h inconclusive, NS1 function inh 8% and Pf growth 96h inconclusive.
`COc1ccc(OC)c(-n2c(C)cc(C=O)c2C)c1` gave SARS PLP yeast 0%, Pf growth 48h -48%[1.15 µM], NS1 function inh -2% and Pf growth 96h inconclusive.
COCCCNC(=O)Cn1cc(/C=C(\C#N)C(=O)NC2CCCC2)c2ccccc21 was read as SARS PLP yeast 1%, Pf growth 48h 14%, NS1 function inh -1% and Pf growth 96h 9%.
Screening c1cncc(CNc2ncnc3ccc(-c4ccoc4)cc23)c1 returned SARS PLP yeast 0%, Pf growth 48h inconclusive, Pf growth 96h inconclusive, CLK4 cf ADPGlo 0.56µM* and CLK4 cf ADP-FP 1µM*.
`CC1(C)OC[C@@H]2O[C@@]3(C(=O)O)OC(C)(C)O[C@@H]3[C@@H]2O1` gave Pf growth 48h 4% and Pf growth 96h -13%.
`COc1ccc2oc(C(=O)OCC(=O)Nc3cc(S(=O)(=O)N4CCOCC4)ccc3OC)c(C)c2c1` gave SARS PLP yeast 0%, Pf growth 48h 8% and Pf growth 96h 31%.
Screening CCN1CCn2c3c(c4cc(Cl)ccc42)CCCC31 (stereo not drawn) returned SARS PLP yeast 0%, Pf growth 48h inconclusive, NS1 function inh 3% and Pf growth 96h 2%.

Bioassay records: PubChem, National Center for Advancing Translational Sciences (NCATS)
